Rows were chosen to be rich in hits. Some 21% of all compounds tested hit in one or more screens of this group.
VP16 counter: counter-screen for ROR gamma inhibitors: Gal4-VP16 reporter; 310,000 tested, 3.5% active; Drosophila S2 Gal4-VP16 UAS-luciferase, luminescence, 20 h; Potency, µM (highest dose often 53.6 µM), actives largely listed as inhibitors; AID 2546;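 also: Gal4-VP16 expression switched on by copper sulfate through the metallothionein promoter; nearly all actives have a fitted effect of over 50% in size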
TDP1 cell CPT: growth inhibition of DT40 Tdp1-/-;hTDP1 cells with camptothecin (screen for TDP1 inhibitors); chicken DT40 Tdp1-/-;hTDP1 cells + 20 nM CPT, ATP luminescence, 48 h; Potency, µM (doses to about 46.2 µM), hits mostly inhibitors; 420,000 tested, 12% active; AID 686979; also: nearly all actives have a fitted effect of over 55% in size
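Chicken DT40 Tdp1-/- cells stably complemented with human TDP1 were seeded at 400 cells/well in medium containing 20 nM camptothecin, exposed to pin-transferred compounds, and grown at 37 °C for at least 48 hr. Viability was read as ATP luminescence.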
TDP1 cell noCPT: qHTS for Inhibitors of human tyrosyl-DNA phosphodiesterase 1 (TDP1): qHTS in cells in absence of CPT. DT40 Tdp1-/- hTDP1 cells, no CPT, ATP luminescence, 48 h. Potency, µM (highest dose often 46.2 µM), hits mostly inhibitors. 420,000 tested, 15% active. AID 686978, 2013; also: nearly all actives have a fitted effect of over 55% in size
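Growth of hTDP1-complemented DT40 Tdp1-knockout cells is measured by ATP luminescence after at least 48 hr compound exposure at 37 °C, with DMSO substituting for the 20 nM CPT used in the parallel screen.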
ELG1 DNA repair: inhibitors of ELG1-dependent DNA repair in HEK293T cells | HEK293T ELG1-luciferase reporter, luminescence, 16 h; DNA damage induced by 5-fluorouridine | Potency, µM (doses to about 46.1 µM), actives largely listed as inhibitors | 330,000 tested, 2.3% active; also: nearly all actives have a fitted effect of over 55% in size
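DMSO vehicle served as the neutral condition. Each well held 2,000 cells given 5-fluorouridine plus compound; after 16 hr at 37 °C/5% CO2, ONE-Glo was added and luciferase measured 30 min later.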
IL-1B inflam inh: inhibitors of inflammasome signaling (IL-1 beta secretion); AID 743279; 360,000 tested, 4.7% active; activity change, % at 57.5 µM; THP-1 LPS/ATP IL-1B secretion, AlphaLISA, 16 h; stronger effect = lower value; in the data active = activity change below about -50%; inconclusive = mostly about -30% to -49%
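Secreted IL-1B measured by AlphaLISA bead assay after 16 h compound exposure of THP-1 cells; compounds (final up to 57.5 uM) added 1 h before LPS (250 ng/mL) and ATP (1.25 mM) stimulation; lower signal means less secretion.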
RORgamma inh: inhibitors of mouse ROR gamma transcriptional activity; AID 2551; 310,000 tested, 5.4% active; Potency, µM (series often up to 53.6 µM), most hits filed as inhibitors; Drosophila S2 Gal4-RORgamma UAS-luciferase reporter, 20 h; P51450; also: nearly all actives have a fitted effect of over 60% in size
Target sequence (P51450 whole entry, looked up, the tested form may be a part): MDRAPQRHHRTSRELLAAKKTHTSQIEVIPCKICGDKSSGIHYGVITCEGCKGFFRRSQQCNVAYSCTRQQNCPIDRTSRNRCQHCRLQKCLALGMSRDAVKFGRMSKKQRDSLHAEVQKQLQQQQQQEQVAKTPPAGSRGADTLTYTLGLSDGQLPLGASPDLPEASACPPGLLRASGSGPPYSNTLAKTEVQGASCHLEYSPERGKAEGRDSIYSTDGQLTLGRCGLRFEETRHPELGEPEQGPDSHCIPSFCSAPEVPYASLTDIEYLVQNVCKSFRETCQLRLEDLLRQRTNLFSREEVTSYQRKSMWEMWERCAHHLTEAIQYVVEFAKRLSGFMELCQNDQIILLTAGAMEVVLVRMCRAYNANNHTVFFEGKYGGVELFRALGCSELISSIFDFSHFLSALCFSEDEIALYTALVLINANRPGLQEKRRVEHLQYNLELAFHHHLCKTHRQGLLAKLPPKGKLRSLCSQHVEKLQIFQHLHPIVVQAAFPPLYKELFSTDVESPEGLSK
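In this cell-based reporter format, copper sulfate (700 uM final) drives Gal4–ROR gamma fusion expression from a metallothionein promoter in Drosophila Schneider cells; compounds preincubated 1 hr, reporter read after 20 hr at ambient temperature.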
Of the large screens only hits and unclear results are named; the others gave an inactive call. Unless noted, calls follow the shape of the dose curve; as a rule, active = well fitted curve in the direction sought with a large enough effect; inconclusive = small, poorly fitted or top-dose-only effect, or another doubt; inactive = no such curve, though single readings can be large; an effect the other way counts as inactive or inconclusive.

Oc1ccc2ccccc2c1CNc1ccccc1	TDP1 cell CPT inconclusive, TDP1 cell noCPT inconclusive (no result: VP16 counter, ELG1 DNA repair, RORgamma inh)
COc1ccc(C2(c3ccc(OC)cc3)NC(=O)N(Cn3nnc4ccccc4c3=O)C2=O)cc1	TDP1 cell CPT 21µM, TDP1 cell noCPT inconclusive, ELG1 DNA repair inconclusive
CCCCCCCC/C=C\CCCCCCCCN	none (no result: ELG1 DNA repair, IL-1B inflam inh)
COc1cc2c(NC3CCN(C)CC3)nc(N3CCCN(C)CC3)nc2cc1O	none (no result: VP16 counter, ELG1 DNA repair, IL-1B inflam inh, RORgamma inh)
CC(C)c1ccc(C(=O)Nc2ccc(-c3nc4ccccc4s3)c(Cl)c2)cc1	TDP1 cell CPT 6.5µM, TDP1 cell noCPT 7.3µM (no result: VP16 counter, ELG1 DNA repair, IL-1B inflam inh, RORgamma inh)
COc1ccc(Br)cc1/C(C)=N/NC1=NCCN1	VP16 counter 13µM, TDP1 cell CPT 8.2µM, TDP1 cell noCPT 15µM, ELG1 DNA repair inconclusive, IL-1B inflam inh -76, RORgamma inh inconclusive
CCC(=O)N1CCC1(C)C(=O)Nc1ccc2scnc2c1 (stereo unspecified)	TDP1 cell CPT inconclusive (no result: VP16 counter, ELG1 DNA repair, RORgamma inh)
Cc1ccc(NC(=O)c2ccccc2Cl)c(Cl)c1	ELG1 DNA repair inconclusive, RORgamma inh inconclusive
O=C(N/N=C/c1cccc(OC(=O)c2cccc(Br)c2)c1)c1cccnc1	ELG1 DNA repair inconclusive
Cc1cccc(OCCCCn2c(C3CC(=O)N(c4ccccc4Cl)C3)nc3ccccc32)c1 (stereo unspecified)	TDP1 cell CPT 3.7µM, TDP1 cell noCPT inconclusive (no result: VP16 counter, ELG1 DNA repair, IL-1B inflam inh, RORgamma inh)
Cc1noc(C)c1S(=O)(=O)N(CC(=O)NC(C)c1ccccc1)c1ccc(C(C)C)cc1 (stereo unspecified)	TDP1 cell CPT inconclusive, TDP1 cell noCPT inconclusive, IL-1B inflam inh -53, RORgamma inh inconclusive
O=C(Nc1ccccc1)Nc1ccc(-n2ccc(C(F)(F)F)n2)cc1	TDP1 cell CPT inconclusive, TDP1 cell noCPT 18.4µM, ELG1 DNA repair inconclusive, IL-1B inflam inh inconclusive
CC(C)NC(=O)CCCN1C(=O)CCn2nc(-c3cccn3C)cc21	none (no result: VP16 counter, ELG1 DNA repair, IL-1B inflam inh, RORgamma inh)
CC(NNC(=O)c1ccccc1)c1ccccc1 (stereo unspecified)	none (no result: ELG1 DNA repair, IL-1B inflam inh)
C/C(=N\Nc1cc(C)nc(-c2ccccc2O)n1)c1ccccc1O	TDP1 cell noCPT 13µM, ELG1 DNA repair inconclusive
Cc1c(O)c(CN2CCCCC2)cc2c1oc(=O)c1ccccc12	TDP1 cell CPT inconclusive, TDP1 cell noCPT 26µM, IL-1B inflam inh inconclusive
CN1CCN(c2ccc(NC(=O)c3ccc(-c4cccc([N+](=O)[O-])c4)o3)cc2)CC1	TDP1 cell noCPT inconclusive, ELG1 DNA repair inconclusive, IL-1B inflam inh -55
CCN(CC)CCn1c(NS(=O)(=O)c2ccc(Cl)cc2)nc2ccccc21	none
Cc1cc(OCC(=O)NNC(=S)NC(=O)c2cccs2)ccc1Cl	VP16 counter inconclusive, TDP1 cell CPT inconclusive, TDP1 cell noCPT inconclusive, RORgamma inh 7.9µM
Cc1cccc(OCCC(=O)NO)c1	TDP1 cell CPT 10µM, TDP1 cell noCPT 10µM (no result: VP16 counter, ELG1 DNA repair, IL-1B inflam inh, RORgamma inh)
O=C(CSc1ccccc1Cl)c1ccco1	TDP1 cell CPT 20.6µM, TDP1 cell noCPT 8.2µM, ELG1 DNA repair inconclusive
O=C(NCc1cccc(C(F)(F)F)c1)c1csc([C@H]2C[C@H](O)[C@@H](CO)O2)n1	none (no result: VP16 counter, ELG1 DNA repair, RORgamma inh)
Cc1cc(NC(=O)c2ccccc2F)n(C(C)(C)C)n1	none
COCCNC(=O)CSc1nc2ccccc2nc1Cc1ccc(C)cc1	none (no result: VP16 counter, ELG1 DNA repair, IL-1B inflam inh, RORgamma inh)
CCOc1ccccc1C(=O)N[C@H](C(=O)OCc1cc(=O)oc2cc(C)ccc12)C(C)C	TDP1 cell CPT 6.5µM, TDP1 cell noCPT 16µM, ELG1 DNA repair inconclusive, IL-1B inflam inh -55
CN(C)S(=O)(=O)c1cccc(C(=O)OCC(=O)Nc2sccc2C(N)=O)c1	TDP1 cell CPT 15µM, TDP1 cell noCPT 21µM, ELG1 DNA repair 18µM
COC(=O)C/C=C/[C@@H](C)[C@@H](/C=N/OC[C@@H](C)[C@H](OCc1ccccc1)C(C)C)NS(=O)(=O)c1ccc(C)cc1	ELG1 DNA repair inconclusive (no result: TDP1 cell CPT, TDP1 cell noCPT, IL-1B inflam inh)
